Data taken from PubChem BioAssay (NCI).
The panel holds about 83,000 compounds, 20% with a hit somewhere; the sample as a whole holds those more often.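 A percent growth of 40 corresponds to 60% growth inhibition; 0 means no net growth; -100 means all cells died. Active threshold: below 10.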 A number with no mark means an inactive call. Activity calls are given as the source filed them.

Legend:
Assay in all cases: NCI-60 one-dose screen, 48 h (100 = growth as untreated, 0 = no growth, -100 = all killed)
Conditions in all cases: 10 µM
NCI-H23 lung = system: NCI-H23 lung
NCI-H226 lung = system: NCI-H226 lung
NCI-H322M lung = system: NCI-H322M lung
HOP-62 NSCLC = system: HOP-62 NSCLC
NCI-H460 lung = system: NCI-H460 lung
HOP-92 NSCLC = system: HOP-92 NSCLC
NCI-H522 lung = system: NCI-H522 lung
A549/ATCC NSCLC = system: A549/ATCC NSCLC
786-0 renal = system: 786-0 renal
COLO 205 colon = system: COLO 205 colon
DU-145 prostate = system: DU-145 prostate
K-562 leukemia = system: K-562 leukemia
MALME-3M melanoma = system: MALME-3M melanoma
MDA-MB-231 breast = system: MDA-MB-231 breast
SF-268 CNS = system: SF-268 CNS
SF-295 CNS = system: SF-295 CNS
SF-539 CNS = system: SF-539 CNS
UACC-257 melanoma = system: UACC-257 melanoma
M14 melanoma = system: M14 melanoma

Row | Compound | growth (NCI-H23 lung) | growth (NCI-H226 lung) | growth (NCI-H322M lung) | growth (HOP-62 NSCLC) | growth (NCI-H460 lung) | growth (HOP-92 NSCLC) | growth (NCI-H522 lung) | growth (A549/ATCC NSCLC) | growth (786-0 renal) | growth (COLO 205 colon) | growth (DU-145 prostate) | growth (K-562 leukemia) | growth (MALME-3M melanoma) | growth (MDA-MB-231 breast) | growth (SF-268 CNS) | growth (SF-295 CNS) | growth (SF-539 CNS) | growth (UACC-257 melanoma) | growth (M14 melanoma)
1 | CC1(c2ccccc2)NC(=O)N(CC(=O)Nc2ccc(C(=O)/C=C/c3ccc(Cl)cc3)cc2)C1=O (centres undefined) | 18.6% | -0.196% (active) | 51.1% | 35.6% | 21.5% | -10.4% (active) | 41.4% | 6.84% (active) | -21.5% (active) | -24.4% (active) | 28% | 2.06% (active) | 34.8% | 13.6% | 19.7% | 8.45% (active) | -89.3% (active) | 20.6% | -26.9% (active)
2 | CN1C(=O)N(C)C2SC(N/N=C/c3ccccc3F)=NC21 (centres undefined) | 76.5% | 92.4% | 97.2% | 68.3% | 58.2% | 124% | 46.1% | 63.1% | 68.7% | 100% | 94.7% | 17.2% | 59.4% | 50.2% | 78.7% | 62% | 54.3% | 82.7% | 36.5%
3 | O=c1oc2ccccc2cc1-c1csc(N=Nc2c(O)[nH]c3ccc(Br)cc23)n1 | 61.5% | 58.4% | 92.9% | 40.2% | 106% | -7.7% (active) | 67.4% | 100% | 12.5% | 127% | 94.2% | 103% | 56.3% | 56.5% | 51.2% | 39.5% | 35.6% | 105% | 97.5%
4 | CN1CCN(Cc2ccc(NC(=O)c3cncc(C#Cc4cnc5ccc(N[C@@H]6CCOC6)nn45)c3)cc2C(F)(F)F)CC1 | -81.3% (active) | -94.9% (active) | -99.2% (active) | -75.5% (active) | -30% (active) | -82% (active) | -71.6% (active) | -56% (active) | -77.4% (active) | -65.5% (active) | -100% (active) | -0.568% (active) | -99.1% (active) | -94.7% (active) | -80.7% (active) | -98.6% (active) | -100% (active) | -85.9% (active) | -83.3% (active)
5 | COc1ccc(/C=N/N=C(\C)c2ccc3c(c2)Nc2ccccc2S3)cc1O | 35.9% | 49.2% | 71.2% | 80.1% | 41.1% | 74.1% | 48.3% | 63.9% | 73.9% | 99.9% | 62.7% | 25.7% | 55.1% | 65.3% | 57.2% | 45.1% | 67.2% | 27.6% | 49.3%
6 | O=C(/C=C/Nc1ccccc1)c1ccc2c(c1)Nc1ccccc1S2 | 70% | 43.5% | 75.7% | 53.5% | 62.5% | 98.7% | 61.4% | 87.7% | 87.2% | 100% | 84.3% | 90.6% | 71.5% | 69.2% | 81.2% | 78.1% | 59.9% | 96.7% | 93.8%
7 | CN1C(=O)N(C)C2SC(N/N=C/c3ccccc3)=NC21 (centres undefined) | 79.5% | 98.1% | 98.3% | 76.9% | 68.9% | 111% | 60.4% | 72.4% | 82.3% | 92.5% | 97.1% | 19.2% | 61.6% | 56.5% | 82.9% | 66.6% | 64.5% | 90.5% | 48.4%
8 | O=C(CNc1nc(-c2ccccc2)cs1)Nc1ccc(Cl)cc1[N+](=O)[O-] | -57.3% (active) | -54.2% (active) | 35.7% | -27.7% (active) | 5.09% (active) | -14.2% (active) | -82.8% (active) | 12.6% | 4.95% (active) | -64.7% (active) | 10.1% | 4.23% (active) | -70.5% (active) | -66.7% (active) | -58.4% (active) | -49.7% (active) | -86.8% (active) | -17.2% (active) | -13.1% (active)
9 | NS(=O)(=O)c1ccc(NC(=O)CSc2ccc(-c3ccccc3)nn2)c(Br)c1 | 59.1% | 20.5% | 64.3% | 17.4% | 82.4% | -20.3% (active) | 42.4% | 70.4% | 19.5% | 137% | 75.9% | 96% | 72.8% | 47.7% | 20.8% | 69.9% | 48.5% | 100% | 99.1%
10 | O=C(Nc1ccc(Cl)c([N+](=O)[O-])c1)Nc1ccc(Cl)c([N+](=O)[O-])c1 | -14.3% (active) | -4.77% (active) | 27.7% | 30.5% | 9.48% (active) | -34.2% (active) | 28.1% | 26.1% | 10.7% | 2.69% (active) | 18.4% | 19.8% | -11.2% (active) | 17.5% | 18% | 0.239% (active) | 11.4% | 36.9% | 18.6%
11 | CC(=O)c1ccc(Nc2nc(SC(C)C)nc(-c3ccccc3)c2C#N)cc1 | 22.4% | -25.1% (active) | 24.2% | -27.8% (active) | 20.2% | -15.8% (active) | 64.6% | 57.3% | -56.6% (active) | 74.7% | 43.8% | 43% | 8.39% (active) | -0.399% (active) | 41.1% | -40.7% (active) | -17.4% (active) | 96.1% | 73.8%
12 | C=CCn1c(SCC(=O)Nc2ccc(C(=O)/C=C/c3ccccc3)cc2)nnc1-c1c[nH]c2ccccc12 | 68.3% | 35.4% | 79.5% | 74.1% | 78.6% | 70.4% | 60.6% | 63.5% | 79.1% | 59.7% | 65.8% | 14.6% | 92.4% | 69.3% | 53.3% | 35% | -7.36% (active) | 80.3% | 35.3%
13 | O=C(CNc1nc(-c2ccccc2)cs1)Nc1ccccc1 | -86.4% (active) | -2.46% (active) | -96.2% (active) | -62.9% (active) | -11.4% (active) | -8.88% (active) | -81.6% (active) | 7.05% (active) | -25.5% (active) | -83.8% (active) | 14.1% | 5.68% (active) | -61% (active) | -30.7% (active) | 8.59% (active) | -1.92% (active) | -93.7% (active) | -14.3% (active) | -73.8% (active)
14 | N#C/C(=C\c1ccc(N(c2ccccc2)c2ccccc2)cc1)C(N)=O | 55.9% | -82.6% (active) | 92.9% | 48.9% | 5.51% (active) | 75.5% | 74.5% | 36.3% | 53.9% | 19.7% | 84.8% | 35.4% | 110% | 89.3% | 102% | 23.5% | 97% | -55.9% (active) | 90.7%
15 | CC(C)C1=C[C@@]23CC[C@@H]4[C@](C)(CCC[C@]4(C)C(=O)NCc4ccccc4)[C@H]2C[C@@H]1[C@H]1C(=O)OC(=O)[C@H]13 | 23% | 76.1% | 102% | 57.2% | 17.6% | 64.7% | 17% | 33.7% | 70.5% | 79.6% | 55.3% | 21.5% | 87% | 77.1% | 46.6% | 17.8% | 63.2% | 82.1% | 54.3%
16 | CC(=O)Nc1ccc(-c2cn(-c3cccc(C(=O)Nc4ccc(F)c(C(F)(F)F)c4)c3)nn2)cn1 | 23.6% | 26.4% | 54.3% | 87.7% | -47.1% (active) | 65.6% | 62.3% | 54.3% | 79.9% | 46% | 42.5% | 10.9% | 2.13% (active) | -4.26% (active) | 68.8% | 29.4% | 22.7% | 90.4% | 62.6%
